The values below come from PubChem BioAssay AID920 (The Scripps Research Institute Molecular Screening Center, 2007).

The structures appear in SMILES notation. The campaign covered roughly 200,000 compounds. About 700 (0.35%) were called active. The sample as a whole holds a higher share of actives than the screen did. Values without a mark were called inactive.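 The calls were made as follows: active = inhibition above a set limit, the mean inhibition across all tested compounds plus 3 SD (cut at about 34% in these data); inactive = the rest.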

This experiment in a line: STAT1 signaling inhibitors, primary screen, cell-based, HTS, luciferase reporter (AID 920).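 Also: 0% = IFN-gamma with DMSO and 100% = IFN-gamma with 300 µM nifuroxazide.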 The conditions noted are these: NIH 3T3 STAT1-luciferase reporter, IFN-gamma, luminescence; at 5.5 µM; stronger effect = higher value. On the technique in general: A reporter such as luciferase makes a cellular process visible.
For the molecule `COc1cc(/C=N/NC(=O)c2ccccc2)ccc1OS(=O)(=O)c1ccccc1`, the inhibition (as a rule, the change of the read-out against control, counted positive when it falls) is -17.2%.
As to `Cc1cccc(-n2c(SCC(=O)Nc3cccc(S(=O)(=O)NC4=NCCCCC4)c3)nc3ccccc3c2=O)c1C`, the inhibition is -1.66%.
For `N/C(=N\OC(=O)Cc1ccccc1[N+](=O)[O-])c1ccc(Br)cc1` the value was 0.32%; for `C=CCn1c(C)cc(C2=NNC(=NCC)SC2)c1C`, 94.7% (active).
For `O=C(Nc1ccccc1N1CCN(C(=O)c2ccccc2)CC1)c1ccc2c(c1)OCO2` the value was 2.21%; for `Cc1ccccc1-n1cc(CNC(=O)CC2C(=O)NCCN2C/C=C/c2ccccc2)cn1` (configuration not stated), -1.08%.
For `CCc1cc2c(NC3CCCC3)ncnc2s1` the value was 22.1%.
Consider `CC[C@H]1CN2CCc3cc(OC)c(OC)cc3[C@@H]2C[C@@H]1C[C@H]1NCCc2cc(OC)c(OC)cc21`, for which the inhibition is 71.5% (active).
As for `S=C(NCCc1ccccc1)N1CCn2cccc2C1c1ccncc1` (configuration not stated), the figure is 21.8%; as for `CCCOc1cc(C)c(S(=O)(=O)n2nnc3ccccc32)cc1C`, -0.4%; as for `CC(=O)c1ccc(-c2nnc(CCC(=O)N(C)Cc3cnc4ccccn34)o2)s1`, 0.17%.
As to `CC1=C(C)CC(C(=O)NC(C)CCc2ccccc2)C(C(=O)O)C1` (configuration not stated), the inhibition was -0.81%.
As for `Nc1ccc(Oc2ccc(Cl)cc2)cc1`, the figure is -14.9%; as for `Cc1ccc(NC(=O)CN(C)CC(=O)Nc2cccc(F)c2)cc1[N+](=O)[O-]`, 34.4% (active); as for `O=C(CSC(=S)N1CCOCC1)c1ccccc1`, -27.1%.
With `COc1ccc(-c2csc(Nc3ccccn3)n2)cc1`, the inhibition was -12.9%.
For `COc1ccc2nc(Nc3nc4cc5c(cc4s3)OCCO5)sc2c1` the value was -15.9%.
For `C#CCOCCOCCOCCNc1nc(N2CCN(C(=O)[C@H](C(C)C)n3cc(CCO)nn3)CC2)nc(N2CCN(C(=O)[C@H]([C@@H](C)CC)n3cc(CCCN=C(N)N)nn3)CC2)n1`, the inhibition is -0.51%.
For `CCc1ccc(-c2nn(-c3ccccc3)cc2CSC(=N)N)cc1` the value was -3.6%; for `CCNc1ccc(C(=O)OCC(=O)N2c3ccccc3NC(=O)C2(C)C)cc1[N+](=O)[O-]`, 4.43%.
As for `COC(=O)C1=CN(Cc2ccc(OC)c(OC)c2)C=C(C(=O)OC)C1c1cccs1`, the figure is 59.2% (active).
As for `Cc1ccc(NC(=S)N2CCN(c3ncccn3)CC2)cc1C`, the figure is 0.8%.
